# Measurements reported in PubChem BioAssay AID602143 (Vanderbilt Specialized Chemistry Center, 2011).
# A number with no mark means an inactive call. Calls of active or inactive are those of the source. Cut-off read from the data, not from the text of the source: active = remaining activity below about 50%; inactive = the rest.
# Target: Phospholipase D2 (Homo sapiens) (UniProt O14939)
# Experiment: cellular phospholipase D2 activity inhibition – cell-based, HEK293, single concentration (AID 602143);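 note: tested at 200 nM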
# Conditions: HEK293 cellular PLD2 activity, percent of control; stronger effect = lower value
# Chain of Phospholipase D2 (Homo sapiens) (O14939 whole entry, looked up): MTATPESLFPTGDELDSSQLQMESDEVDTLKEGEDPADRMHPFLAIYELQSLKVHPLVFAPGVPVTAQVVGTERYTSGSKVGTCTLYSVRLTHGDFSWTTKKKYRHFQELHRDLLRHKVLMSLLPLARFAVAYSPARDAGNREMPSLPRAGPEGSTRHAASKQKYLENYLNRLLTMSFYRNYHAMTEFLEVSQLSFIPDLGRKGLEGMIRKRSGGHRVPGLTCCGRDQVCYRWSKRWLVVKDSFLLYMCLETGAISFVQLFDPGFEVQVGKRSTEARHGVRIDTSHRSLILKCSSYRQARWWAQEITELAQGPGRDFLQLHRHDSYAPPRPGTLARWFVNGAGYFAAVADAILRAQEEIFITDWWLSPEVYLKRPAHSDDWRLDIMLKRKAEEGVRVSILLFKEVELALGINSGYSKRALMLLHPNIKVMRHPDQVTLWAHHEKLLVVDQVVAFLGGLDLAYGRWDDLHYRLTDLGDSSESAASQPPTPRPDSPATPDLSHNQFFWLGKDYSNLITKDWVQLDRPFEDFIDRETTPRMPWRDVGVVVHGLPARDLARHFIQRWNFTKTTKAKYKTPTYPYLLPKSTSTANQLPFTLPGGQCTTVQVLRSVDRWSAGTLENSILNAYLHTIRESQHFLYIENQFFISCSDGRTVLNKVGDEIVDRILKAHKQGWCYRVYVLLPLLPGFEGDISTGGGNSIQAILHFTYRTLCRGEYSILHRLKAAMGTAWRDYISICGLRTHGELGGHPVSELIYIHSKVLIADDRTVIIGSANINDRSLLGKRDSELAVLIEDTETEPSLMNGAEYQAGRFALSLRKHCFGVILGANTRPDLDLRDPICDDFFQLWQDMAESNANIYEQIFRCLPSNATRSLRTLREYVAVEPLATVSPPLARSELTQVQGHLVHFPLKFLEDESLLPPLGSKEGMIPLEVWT
# Chain of Phospholipase D2 (Homo sapiens) (O14939 whole entry, looked up): as above
row,Structure (SMILES),remaining activity
1,Cc1ccc(C(=O)NCCN2CCN(c3ccncc3)CC2)cc1,114%
2,CCS(=O)(=O)NCCN1CCC(n2c(=O)[nH]c3ccccc32)CC1,100%
3,O=C(NCCN1CCC(n2c(=O)[nH]c3ccccc32)CC1)c1cscn1,57.9%
4,Cc1ccc(C(=O)N[C@@H](C)CN2CCC(n3c(=O)[nH]c4cc(Cl)ccc43)CC2)cc1,86%
5,Cc1cccc(C(=O)NCCN2CCC(n3c(=O)[nH]c4ccccc43)CC2)n1,52.5%
6,O=C(NCCN1CCC(c2nc3ccccc3[nH]2)CC1)c1cnc2ccccc2c1,80.6%
7,C[C@@H](CN1CCC(n2c(=O)[nH]c3ccccc32)CC1)NC(=O)c1ccc(F)c(F)c1,75.6%
8,O=C(NCCN1CCN(c2ccncc2)CC1)c1c2ccccc2cc2ccccc12,127%
9,COc1ccccc1NC(=S)NCCN1CCC(n2c(=O)[nH]c3ccccc32)CC1,126%
10,CC(C(=O)NCCN1CCC(n2c(=O)[nH]c3ccccc32)CC1)(c1ccccc1)c1ccccc1,65.3%
11,O=c1[nH]c2ccccc2n1C1CCN(CCNC(=S)Nc2ccccc2F)CC1,87.4%
12,C[C@@H](CN1CCC2(C=Cc3ccccc32)CC1)NC(=O)[C@H]1C[C@@H]1c1ccccc1,87.1%
13,Cc1cccc(NC(=S)NCCN2CCC(n3c(=O)[nH]c4ccccc43)CC2)c1,113%
14,O=C(C1C[C@@H]1c1ccccc1)N1CCC(n2c(=O)[nH]c3cc(Cl)ccc32)CC1 (some centres not stated),72.5%
15,CN1CCC2(CCN(CCNC(=O)[C@H]3C[C@@H]3c3ccccc3)CC2)C1=O,102%
16,O=C(NCCN1CCC(n2c(=O)[nH]c3ccccc32)CC1)c1ccc(-c2ccccc2)o1,68.6%
17,O=C(NCCN1CC=C(n2nnc3cc(C(F)(F)F)ccc32)CC1)c1cnc2ccccc2c1,114%
18,O=C1c2ccccc2C(=O)N1CCCNc1cccc(F)c1,119%
19,Cc1ccc(C(=O)NCCN2CCN(c3ccccn3)CC2)cc1,107%

row,Structure (SMILES),remaining activity
1,CC(C)[C@@H](CN1CCC(n2c(=O)[nH]c3ccccc32)CC1)NC(=O)c1cc2cc(F)ccc2[nH]1,79.5%
2,O=c1[nH]c2ccccc2n1C1CCN(CCNS(=O)(=O)c2cc(Cl)ccc2Cl)CC1,68.8%
3,O=C(NCCN1CCC2(CC1)CNCc1ccccc12)c1ccc2ccccc2c1,103%
4,O=C(NCCN1CCC(n2c(=O)[nH]c3ccc(F)cc32)CC1)c1ccc(Cl)c(Cl)c1,0% (active)
5,C[C@@H](CN1CCC(n2c(=O)[nH]c3ccccc32)CC1)NC(=O)c1ccco1,97.1%
6,C[C@H](CN1CCC2(CC1)CNc1ccccc12)NC(=O)c1ccc2ccccc2c1,53.8%
7,COc1cc(C(=O)NCCN2CCN(c3ccncc3)CC2)ccc1N,130%
8,O=C(NCCN1CCC(n2c(=O)[nH]c3ccccc32)CC1)c1cc2ccccc2c2ccccc12,51.2%
9,O=C(NCCN1CCC(n2nnc3ccccc32)CC1)c1cnc2ccccc2c1,77.7%
10,Cc1ccc(NC(=S)NCCN2CCC(n3c(=O)[nH]c4ccccc43)CC2)cc1,146%
11,CC1(C)[C@H]2CC[C@]1(CS(=O)(=O)NCCN1CCC(n3c(=O)[nH]c4ccccc43)CC1)C(=O)C2,72.8%
12,O=C(NCCN1CCC(n2c(=O)[nH]c3ccccc32)CC1)NC(c1ccccc1)c1ccccc1,123%
13,O=c1[nH]c2ccccc2n1C1CCN(CCNS(=O)(=O)c2cccc(C(F)(F)F)c2)CC1,61.1%
14,O=C(CCCN1CCC(O)(c2ccc(Cl)cc2)CC1)c1ccc(F)cc1,107%
15,C[C@@H](CN1CCC(n2c(=O)[nH]c3cc(F)ccc32)CC1)NC(=O)c1ccc(F)c(F)c1,85.2%
16,Cc1ccc(C(=O)N[C@@H](C)CN2CCC(n3c(=O)[nH]c4cc(Br)ccc43)CC2)cc1,74%
17,C[C@@H](CN1CCC2(CCc3ccccc32)CC1)NC(=O)c1ccc2ccccc2c1,104%
18,Cc1ccc(C(=O)N[C@@H](C)CN2CCC(n3c(=O)[nH]c4c(F)cccc43)CC2)cc1,98.2%
